# Test results as given in PubChem BioAssay (NCATS).
# Results filed as inconclusive are left out. Where a call stands in place of a potency, no number is given. Active and inactive are the calls of the source. Calls follow the shape of the dose curve; as a rule, active = well fitted inhibition curve with a large enough effect; inconclusive = small, poorly fitted or top-dose-only effect; inactive = no such curve, though single readings can be large or run the other way.
# Biological target: Retinaldehyde dehydrogenase 3 (Homo sapiens) (UniProt P47895)
# Assay: qHTS for Inhibitors of the Aldehyde Dehydrogenase Family (ALDH1A3) Primary screen (AID 2061315)
# Conditions: ALDH inhibition qHTS; series mostly up to 56 µM
row,SMILES,Potency
1,CCCCC(=O)N(Cc1ccc(-c2ccccc2-c2nn[nH]n2)cc1)C(C(=O)O)C(C)C (stereo not drawn),inactive
2,COC1CC(=O)C23C(=O)NC(CC(C)C)C2C(C)C(C)=CC3/C=C(\C)CCCC1O (stereo not drawn),inactive
3,C=C1CC2C3(C)C(O)CC(=O)C(C)(C)C3C(O)C(OC(C)=O)C2(C)C2C(=O)OC(C)(C(=O)OC)C(=O)C12C (stereo not drawn),inactive
4,C=C(COC(=O)C(O)C(O)CN)C12OC1C1(C)C(=CC2=O)C(O)C(O)CC1C (stereo not drawn),inactive
5,CC1(C)CCC[C@@]2(C)[C@H]1[C@H](O)C=C(CO)[C@]2(O)CO,inactive
6,CC1=C2C=C(CO)C(CO)CCC2(C)CCC1=O (stereo not drawn),inactive
7,CC1CCC(=O)CC(SCC(O)C(=O)O)CCC(=O)O1 (stereo not drawn),inactive
8,COCC(c1ccc(C(F)(F)F)cc1)N1CCN(C2(C)CCN(C(=O)c3c(C)ncnc3C)CC2)CC1C (stereo not drawn),inactive
9,C=C(C(=O)OC)C1C(O)CC2(C)C(O)CCC(=O)C2C1O (stereo not drawn),inactive
10,O=C1CCC(c2ccccc2)(C2CCN(Cc3ccc(I)cc3)CC2)C(=O)N1 (stereo not drawn),inactive
11,Clc1ccc(Nc2nc3ccccc3c3nc(C4CCCCC4)[nH]c23)cc1Cl,inactive
12,C/C=C(/C)C(=O)O[C@H]1C[C@]2(C)O[C@@H]2[C@@H](OC(C)=O)[C@@]2(C)CC[C@@](O)(C(C)C)[C@H]12,inactive
13,C[C@@H]1O[C@@H](O[C@H]2[C@H](O[C@H]3CC[C@@]4(C)C(CC[C@]5(C)C4C=C[C@]46OC[C@@]7(CCC(C)(C)C[C@H]74)[C@@H](O[C@@H]4O[C@@H](C)[C@H](O)[C@@H](O)[C@H]4O)C[C@]65C)[C@]3(C)CO)O[C@H](CO)[C@@H](O)[C@@H]2O[C@@H]2O[C@H](CO)[C@@H](O)[C@H](O)[C@H]2O)[C@H](O)[C@H](O)[C@H]1O (stereo partly drawn),inactive
